Test results reported in publication PMC7862700, “An all-to-all approach to the identification of sequence-specific readers for epigenetic DNA modifications on cytosine”.

Legend:
Assay in all cases: DAPPL (digital affinity profiling via proximity ligation, sequencing); 10 mM Tris-HCl pH 7.5, 50 mM NaCl, 1 mM DTT, 4% glycerol, room temperature, 30 min; GST-TFs on glutathione beads, 16-mer random dsDNA library, 0.1% formaldehyde crosslink after washing; high values mean tight binding
[1] = target: T1, FLI1 (Homo sapiens, UniProt Q01543 1-452); settings: protein: recombinant; tags: N-terminal GST; dsDNA, one strand shown
T1 sequence: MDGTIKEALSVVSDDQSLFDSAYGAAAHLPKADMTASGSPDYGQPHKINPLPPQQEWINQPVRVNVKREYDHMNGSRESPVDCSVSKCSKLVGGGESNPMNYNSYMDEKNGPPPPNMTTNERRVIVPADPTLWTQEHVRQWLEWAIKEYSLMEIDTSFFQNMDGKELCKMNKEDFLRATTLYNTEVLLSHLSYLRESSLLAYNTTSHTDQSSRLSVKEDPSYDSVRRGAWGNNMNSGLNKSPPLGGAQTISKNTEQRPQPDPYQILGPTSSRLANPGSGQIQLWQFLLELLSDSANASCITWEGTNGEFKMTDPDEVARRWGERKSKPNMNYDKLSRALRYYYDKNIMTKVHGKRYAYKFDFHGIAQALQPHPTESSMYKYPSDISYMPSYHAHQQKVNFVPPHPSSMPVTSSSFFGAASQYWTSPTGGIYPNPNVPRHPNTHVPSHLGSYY
Summary of the method: (§1)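 In yeast, human transcription factors were expressed with a GST fusion, then pulled down on glutathione beads and given DNA barcodes. Pooled with a tag-only sample, they were exposed to 200 nmole of a 16-mer random double-stranded DNA library (Tris/NaCl/DTT/glycerol buffer, room temperature, 30 min), washed, crosslinked with 0.1% formaldehyde, proximity-ligated using BsaI/T4 ligase for 1 h at 37 °C, PCR-amplified and read on an Illumina NextSeq500. Each hexamer's frequency of reads for a factor, divided by the matching frequency for the tag-only sample, gives the binding signal.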

[2] = target: T2, ELK1 (Homo sapiens, UniProt P19419 1-428); settings: protein: recombinant; tags: N-terminal GST; dsDNA, one strand shown
T2 sequence: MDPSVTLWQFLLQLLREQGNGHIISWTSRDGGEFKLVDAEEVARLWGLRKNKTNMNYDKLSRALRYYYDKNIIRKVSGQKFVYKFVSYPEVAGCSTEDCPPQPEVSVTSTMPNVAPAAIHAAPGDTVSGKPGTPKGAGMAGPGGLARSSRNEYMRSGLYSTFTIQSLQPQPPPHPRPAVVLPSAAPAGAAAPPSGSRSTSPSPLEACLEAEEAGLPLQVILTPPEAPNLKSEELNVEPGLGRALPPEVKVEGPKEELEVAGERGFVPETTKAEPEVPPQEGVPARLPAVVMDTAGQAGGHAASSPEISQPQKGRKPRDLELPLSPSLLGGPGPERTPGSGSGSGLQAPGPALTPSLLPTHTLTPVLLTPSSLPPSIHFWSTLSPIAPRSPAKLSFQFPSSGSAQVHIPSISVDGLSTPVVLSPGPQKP
Summary of the method: as §1

[3] = target: T3, GABPA (Homo sapiens, UniProt Q06546 1-454); settings: protein: recombinant; tags: N-terminal GST; dsDNA, one strand shown
T3 sequence: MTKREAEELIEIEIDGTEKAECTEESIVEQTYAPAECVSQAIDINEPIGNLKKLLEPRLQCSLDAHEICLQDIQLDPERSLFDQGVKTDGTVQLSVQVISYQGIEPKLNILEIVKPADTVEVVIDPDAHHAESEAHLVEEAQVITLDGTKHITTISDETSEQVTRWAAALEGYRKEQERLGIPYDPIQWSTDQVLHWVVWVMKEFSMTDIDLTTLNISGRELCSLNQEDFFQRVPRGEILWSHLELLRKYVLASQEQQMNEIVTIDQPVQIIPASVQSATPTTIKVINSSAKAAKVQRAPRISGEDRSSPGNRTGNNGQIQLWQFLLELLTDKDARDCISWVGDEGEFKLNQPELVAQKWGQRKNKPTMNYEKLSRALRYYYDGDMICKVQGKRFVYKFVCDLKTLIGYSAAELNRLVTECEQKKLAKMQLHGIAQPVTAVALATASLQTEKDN
Summary of the method: as §1

[4] = target: T4, ERG (Homo sapiens, UniProt P11308 1-479); settings: protein: recombinant; tags: N-terminal GST; dsDNA, one strand shown
T4 sequence: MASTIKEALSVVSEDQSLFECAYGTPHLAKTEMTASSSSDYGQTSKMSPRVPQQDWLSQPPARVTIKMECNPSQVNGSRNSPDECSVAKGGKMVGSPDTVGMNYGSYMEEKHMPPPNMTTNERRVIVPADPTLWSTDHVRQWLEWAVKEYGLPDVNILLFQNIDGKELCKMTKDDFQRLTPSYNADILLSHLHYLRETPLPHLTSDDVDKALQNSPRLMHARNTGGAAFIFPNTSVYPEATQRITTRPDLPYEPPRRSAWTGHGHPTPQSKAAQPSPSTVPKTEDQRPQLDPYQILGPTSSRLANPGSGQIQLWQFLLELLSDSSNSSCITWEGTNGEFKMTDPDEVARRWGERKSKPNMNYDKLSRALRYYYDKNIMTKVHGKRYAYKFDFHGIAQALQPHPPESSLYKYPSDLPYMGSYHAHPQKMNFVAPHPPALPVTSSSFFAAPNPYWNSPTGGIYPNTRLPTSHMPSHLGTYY
Summary of the method: as §1

[5] = target: ELF1 (Homo sapiens, UniProt P32519 1-619); settings: protein: recombinant; tags: N-terminal GST; dsDNA, one strand shown
Summary of the method: as §1

[6] = target: T5, EHF (Homo sapiens, UniProt Q9NZC4 1-300); settings: protein: recombinant; tags: N-terminal GST; dsDNA, one strand shown
T5 sequence: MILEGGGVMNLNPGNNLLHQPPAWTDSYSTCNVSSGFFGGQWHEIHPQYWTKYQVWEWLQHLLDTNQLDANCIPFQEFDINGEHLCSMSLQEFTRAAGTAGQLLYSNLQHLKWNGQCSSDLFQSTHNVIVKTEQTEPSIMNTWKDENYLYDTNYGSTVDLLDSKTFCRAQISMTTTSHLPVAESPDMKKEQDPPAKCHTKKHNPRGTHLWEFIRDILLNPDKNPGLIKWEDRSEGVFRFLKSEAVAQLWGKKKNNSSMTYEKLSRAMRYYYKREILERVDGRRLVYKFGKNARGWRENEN
Summary of the method: as §1

[7] = target: SPI1 (Homo sapiens, UniProt P17947 1-270); settings: protein: recombinant; tags: N-terminal GST; dsDNA, one strand shown
Summary of the method: as §1

[8] = target: SPIB (Homo sapiens, UniProt Q01892 1-262); settings: protein: recombinant; tags: N-terminal GST; dsDNA, one strand shown
Summary of the method: as §1

[9] = target: T6, ELK3 (Homo sapiens, UniProt P41970 1-407); settings: protein: recombinant; tags: N-terminal GST; dsDNA, one strand shown
T6 sequence: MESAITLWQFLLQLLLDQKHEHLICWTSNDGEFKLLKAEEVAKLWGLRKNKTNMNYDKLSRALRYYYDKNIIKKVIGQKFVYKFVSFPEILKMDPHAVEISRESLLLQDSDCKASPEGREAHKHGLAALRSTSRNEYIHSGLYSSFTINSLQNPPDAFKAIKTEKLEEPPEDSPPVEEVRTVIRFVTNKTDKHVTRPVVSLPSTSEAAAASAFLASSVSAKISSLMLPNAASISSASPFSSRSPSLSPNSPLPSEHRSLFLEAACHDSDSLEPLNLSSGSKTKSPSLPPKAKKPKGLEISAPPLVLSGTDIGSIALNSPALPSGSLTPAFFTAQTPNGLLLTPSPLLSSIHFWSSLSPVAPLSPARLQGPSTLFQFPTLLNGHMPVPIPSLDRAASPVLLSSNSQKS
Summary of the method: as §1

[10] = target: T7, FEV (Homo sapiens, UniProt Q99581 1-238); settings: protein: recombinant; tags: N-terminal GST; dsDNA, one strand shown
T7 sequence: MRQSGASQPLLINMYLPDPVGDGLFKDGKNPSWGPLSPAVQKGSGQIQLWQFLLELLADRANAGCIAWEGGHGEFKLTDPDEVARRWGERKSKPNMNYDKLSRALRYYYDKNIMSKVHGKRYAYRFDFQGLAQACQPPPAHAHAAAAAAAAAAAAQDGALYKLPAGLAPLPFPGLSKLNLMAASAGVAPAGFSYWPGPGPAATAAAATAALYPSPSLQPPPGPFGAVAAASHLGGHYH
Summary of the method: as §1

[11] = target: ETV5 (Homo sapiens, UniProt P41161 1-510); settings: protein: recombinant; tags: N-terminal GST; dsDNA, one strand shown
Summary of the method: as §1

[12] = target: HSF1 (Homo sapiens, UniProt Q00613 1-529); settings: protein: recombinant; tags: N-terminal GST; chain copies: 3; dsDNA, one strand shown
Summary of the method: as §1

[13] = target: T8, SPIC (Homo sapiens, UniProt Q8N5J4 1-248); settings: protein: recombinant; tags: N-terminal GST; dsDNA, one strand shown
T8 sequence: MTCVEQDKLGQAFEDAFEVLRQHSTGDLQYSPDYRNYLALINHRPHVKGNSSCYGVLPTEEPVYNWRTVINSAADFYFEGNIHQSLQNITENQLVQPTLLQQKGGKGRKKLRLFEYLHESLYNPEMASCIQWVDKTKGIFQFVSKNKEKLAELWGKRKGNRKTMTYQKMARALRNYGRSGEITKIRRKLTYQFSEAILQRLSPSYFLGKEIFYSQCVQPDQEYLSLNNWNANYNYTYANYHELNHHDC
Summary of the method: as §1

[14] = target: ELF4 (Homo sapiens, UniProt Q99607 1-663); settings: protein: recombinant; tags: N-terminal GST; dsDNA, one strand shown
Summary of the method: as §1

[15] = target: T9, ELK4 (Homo sapiens, UniProt P28324-2 1-405); settings: protein: recombinant; tags: N-terminal GST; dsDNA, one strand shown
T9 sequence: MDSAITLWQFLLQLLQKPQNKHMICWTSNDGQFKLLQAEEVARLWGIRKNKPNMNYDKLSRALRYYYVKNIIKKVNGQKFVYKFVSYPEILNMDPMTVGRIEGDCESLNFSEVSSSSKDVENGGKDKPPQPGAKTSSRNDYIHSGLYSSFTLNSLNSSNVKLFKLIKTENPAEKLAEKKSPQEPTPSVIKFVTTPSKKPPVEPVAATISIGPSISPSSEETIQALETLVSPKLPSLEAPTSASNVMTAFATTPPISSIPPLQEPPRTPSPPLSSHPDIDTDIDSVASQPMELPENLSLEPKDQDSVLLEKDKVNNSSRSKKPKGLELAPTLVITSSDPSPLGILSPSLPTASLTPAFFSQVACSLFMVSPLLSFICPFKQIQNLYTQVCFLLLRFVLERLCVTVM
Summary of the method: as §1

[16] = target: T10, ETV2 (Homo sapiens, UniProt O00321 1-342); settings: protein: recombinant; tags: N-terminal GST; dsDNA, one strand shown
T10 sequence: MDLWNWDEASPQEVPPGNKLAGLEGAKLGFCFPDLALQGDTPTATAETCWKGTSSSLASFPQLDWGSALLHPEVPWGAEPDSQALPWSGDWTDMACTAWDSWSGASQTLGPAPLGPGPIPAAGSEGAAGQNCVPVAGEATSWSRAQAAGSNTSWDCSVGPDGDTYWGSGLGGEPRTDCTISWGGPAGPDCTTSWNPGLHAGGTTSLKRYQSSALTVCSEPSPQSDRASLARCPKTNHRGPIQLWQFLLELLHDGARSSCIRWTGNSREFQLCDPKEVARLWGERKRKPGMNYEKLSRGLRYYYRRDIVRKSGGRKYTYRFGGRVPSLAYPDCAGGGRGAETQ
Summary of the method: as §1

[17] = target: T11, ELF3 (Homo sapiens, UniProt P78545 1-371); settings: protein: recombinant; tags: N-terminal GST; dsDNA, one strand shown
T11 sequence: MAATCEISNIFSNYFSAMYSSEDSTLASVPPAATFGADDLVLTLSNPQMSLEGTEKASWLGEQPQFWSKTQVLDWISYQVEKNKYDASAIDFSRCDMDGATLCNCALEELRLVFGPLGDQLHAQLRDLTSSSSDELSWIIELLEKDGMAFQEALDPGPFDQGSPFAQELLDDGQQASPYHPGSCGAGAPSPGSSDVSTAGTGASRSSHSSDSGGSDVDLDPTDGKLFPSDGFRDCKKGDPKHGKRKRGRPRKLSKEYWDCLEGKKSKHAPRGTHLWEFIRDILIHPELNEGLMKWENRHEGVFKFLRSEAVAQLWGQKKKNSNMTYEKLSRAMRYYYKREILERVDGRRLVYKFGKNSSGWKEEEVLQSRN
Summary of the method: as §1

[18] = target: CRX (Homo sapiens, UniProt O43186 1-299); settings: protein: recombinant; tags: N-terminal GST; dsDNA, one strand shown
Summary of the method: as §1

[19] = target: ETV1 (Homo sapiens, UniProt P50549 1-477); settings: protein: recombinant; tags: N-terminal GST; dsDNA, one strand shown
Summary of the method: as §1

Chain of ETV5 (P41161 whole entry): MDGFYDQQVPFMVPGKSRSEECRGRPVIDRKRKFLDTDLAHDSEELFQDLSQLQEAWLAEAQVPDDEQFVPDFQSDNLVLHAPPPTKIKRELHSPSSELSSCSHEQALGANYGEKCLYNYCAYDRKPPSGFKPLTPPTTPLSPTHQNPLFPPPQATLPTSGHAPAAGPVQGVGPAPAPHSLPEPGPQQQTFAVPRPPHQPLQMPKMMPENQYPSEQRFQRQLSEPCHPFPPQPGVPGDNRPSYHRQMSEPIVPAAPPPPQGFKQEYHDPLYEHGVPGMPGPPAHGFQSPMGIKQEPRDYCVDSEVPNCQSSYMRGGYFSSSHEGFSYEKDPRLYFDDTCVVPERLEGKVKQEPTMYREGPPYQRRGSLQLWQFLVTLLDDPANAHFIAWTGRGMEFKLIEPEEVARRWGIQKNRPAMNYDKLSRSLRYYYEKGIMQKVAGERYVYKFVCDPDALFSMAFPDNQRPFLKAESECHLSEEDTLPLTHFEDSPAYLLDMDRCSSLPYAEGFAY
Chain of SPIB (Q01892 whole entry): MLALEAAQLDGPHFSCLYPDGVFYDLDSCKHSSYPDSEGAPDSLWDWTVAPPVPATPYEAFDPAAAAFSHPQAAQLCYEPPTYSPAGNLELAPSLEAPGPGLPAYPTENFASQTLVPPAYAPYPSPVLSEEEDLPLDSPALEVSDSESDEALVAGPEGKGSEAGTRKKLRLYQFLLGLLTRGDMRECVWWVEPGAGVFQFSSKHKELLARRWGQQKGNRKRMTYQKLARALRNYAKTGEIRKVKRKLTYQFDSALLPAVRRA
Chain of HSF1 (Q00613 whole entry): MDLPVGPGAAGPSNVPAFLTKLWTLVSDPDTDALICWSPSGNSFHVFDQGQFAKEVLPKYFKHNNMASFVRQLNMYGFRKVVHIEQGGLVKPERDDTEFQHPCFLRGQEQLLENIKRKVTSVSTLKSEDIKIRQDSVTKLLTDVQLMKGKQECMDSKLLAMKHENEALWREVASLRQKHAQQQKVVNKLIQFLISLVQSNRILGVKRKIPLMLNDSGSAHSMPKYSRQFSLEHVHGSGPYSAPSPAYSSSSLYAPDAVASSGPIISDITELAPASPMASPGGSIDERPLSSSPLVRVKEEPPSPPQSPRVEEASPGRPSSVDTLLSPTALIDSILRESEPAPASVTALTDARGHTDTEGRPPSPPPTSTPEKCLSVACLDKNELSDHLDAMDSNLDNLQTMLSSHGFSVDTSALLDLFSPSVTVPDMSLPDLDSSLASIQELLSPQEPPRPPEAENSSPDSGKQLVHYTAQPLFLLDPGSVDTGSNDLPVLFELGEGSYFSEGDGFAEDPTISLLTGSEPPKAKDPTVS
Chain of ELF4 (Q99607 whole entry): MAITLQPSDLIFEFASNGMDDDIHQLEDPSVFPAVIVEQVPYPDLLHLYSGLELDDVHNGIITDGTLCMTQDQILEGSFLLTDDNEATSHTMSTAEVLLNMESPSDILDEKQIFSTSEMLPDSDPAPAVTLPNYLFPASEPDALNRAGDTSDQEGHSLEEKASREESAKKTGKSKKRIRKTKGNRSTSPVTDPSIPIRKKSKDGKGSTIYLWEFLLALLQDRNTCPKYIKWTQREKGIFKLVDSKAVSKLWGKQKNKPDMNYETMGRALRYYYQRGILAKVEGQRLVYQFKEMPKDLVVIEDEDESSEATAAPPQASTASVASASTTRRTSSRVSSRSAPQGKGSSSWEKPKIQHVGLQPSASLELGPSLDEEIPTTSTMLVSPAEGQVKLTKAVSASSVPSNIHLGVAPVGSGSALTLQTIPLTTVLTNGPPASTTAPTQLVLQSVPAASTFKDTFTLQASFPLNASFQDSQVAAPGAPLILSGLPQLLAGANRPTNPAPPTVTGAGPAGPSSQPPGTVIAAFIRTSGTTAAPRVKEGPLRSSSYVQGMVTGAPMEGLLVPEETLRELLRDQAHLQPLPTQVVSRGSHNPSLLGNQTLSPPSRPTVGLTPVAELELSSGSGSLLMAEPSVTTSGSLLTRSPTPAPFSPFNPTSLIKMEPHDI
Chain of ETV1 (P50549 whole entry): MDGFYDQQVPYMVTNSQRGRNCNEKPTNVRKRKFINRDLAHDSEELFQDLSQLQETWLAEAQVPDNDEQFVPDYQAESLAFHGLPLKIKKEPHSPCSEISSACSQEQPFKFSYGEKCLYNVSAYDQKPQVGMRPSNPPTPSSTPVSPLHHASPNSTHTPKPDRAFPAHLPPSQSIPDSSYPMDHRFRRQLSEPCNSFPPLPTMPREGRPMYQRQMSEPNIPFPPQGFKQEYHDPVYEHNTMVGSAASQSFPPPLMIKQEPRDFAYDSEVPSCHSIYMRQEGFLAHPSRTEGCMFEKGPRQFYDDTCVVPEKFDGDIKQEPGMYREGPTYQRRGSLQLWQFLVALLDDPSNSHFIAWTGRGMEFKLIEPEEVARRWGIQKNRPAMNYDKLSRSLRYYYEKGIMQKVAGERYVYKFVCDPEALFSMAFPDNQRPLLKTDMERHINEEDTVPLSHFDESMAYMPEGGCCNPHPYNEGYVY
Chain of CRX (O43186 whole entry): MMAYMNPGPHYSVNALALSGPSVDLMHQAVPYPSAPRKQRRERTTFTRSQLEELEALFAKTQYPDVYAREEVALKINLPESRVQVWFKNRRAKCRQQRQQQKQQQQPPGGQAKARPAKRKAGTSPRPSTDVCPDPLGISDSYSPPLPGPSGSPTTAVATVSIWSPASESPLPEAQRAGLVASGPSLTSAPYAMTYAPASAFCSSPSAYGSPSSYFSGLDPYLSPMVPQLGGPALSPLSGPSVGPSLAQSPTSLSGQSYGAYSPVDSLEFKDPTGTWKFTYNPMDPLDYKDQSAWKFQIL
Chain of ELF1 (P32519 whole entry): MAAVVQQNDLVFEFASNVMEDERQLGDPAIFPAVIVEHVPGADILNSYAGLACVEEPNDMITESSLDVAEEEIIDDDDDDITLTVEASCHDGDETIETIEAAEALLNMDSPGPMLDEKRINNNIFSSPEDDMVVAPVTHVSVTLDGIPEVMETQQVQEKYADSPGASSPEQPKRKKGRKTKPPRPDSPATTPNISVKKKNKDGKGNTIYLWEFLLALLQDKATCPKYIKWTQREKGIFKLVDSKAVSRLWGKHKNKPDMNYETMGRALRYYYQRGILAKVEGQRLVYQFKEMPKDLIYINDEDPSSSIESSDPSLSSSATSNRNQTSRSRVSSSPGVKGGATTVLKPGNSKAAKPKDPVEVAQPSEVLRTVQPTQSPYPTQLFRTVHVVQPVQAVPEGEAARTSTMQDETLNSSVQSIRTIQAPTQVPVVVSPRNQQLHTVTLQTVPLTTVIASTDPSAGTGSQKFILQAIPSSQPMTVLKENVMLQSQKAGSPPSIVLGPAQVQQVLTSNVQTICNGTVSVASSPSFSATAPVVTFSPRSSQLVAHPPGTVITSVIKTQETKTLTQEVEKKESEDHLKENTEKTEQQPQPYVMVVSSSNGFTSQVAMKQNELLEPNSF

ATGCAA
binding signal [1]: 1.32 fold enrichment (6-mer frequency, TF over GST control)
binding signal [2]: 1.26 fold enrichment (6-mer frequency, TF over GST control)
binding signal [3]: 1.27 fold enrichment (6-mer frequency, TF over GST control)
binding signal [4]: 1.29 fold enrichment (6-mer frequency, TF over GST control)
binding signal [5]: 1.25 fold enrichment (6-mer frequency, TF over GST control)
binding signal [6]: 1.25 fold enrichment (6-mer frequency, TF over GST control)
binding signal [7]: 1.2 fold enrichment (6-mer frequency, TF over GST control)
binding signal [8]: 1.26 fold enrichment (6-mer frequency, TF over GST control)
binding signal [9]: 1.18 fold enrichment (6-mer frequency, TF over GST control)
binding signal [10]: 1.23 fold enrichment (6-mer frequency, TF over GST control)
binding signal [11]: 1.25 fold enrichment (6-mer frequency, TF over GST control)
binding signal [12]: 1.08 fold enrichment (6-mer frequency, TF over GST control)
binding signal [13]: 1.11 fold enrichment (6-mer frequency, TF over GST control)
binding signal [14]: 1.25 fold enrichment (6-mer frequency, TF over GST control)
binding signal [15]: 1.32 fold enrichment (6-mer frequency, TF over GST control)
binding signal [16]: 1.26 fold enrichment (6-mer frequency, TF over GST control)
binding signal [17]: 1.36 fold enrichment (6-mer frequency, TF over GST control)
binding signal [18]: 1.07 fold enrichment (6-mer frequency, TF over GST control)
binding signal [19]: 1.26 fold enrichment (6-mer frequency, TF over GST control)
